Data as given in PubChem BioAssay (NCI).
Compounds without any hit were thinned out: in the full panel of roughly 83,000, 20% have a hit.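 Note: values are percent growth. 100 is the growth of untreated cells, values between 100 and 0 indicate rising inhibition; between -100 and 0 indicates cell death.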 A number with no mark means an inactive call. Calls of active or inactive are those of the source. How the source made its calls: active means growth percent below 10; inactive means the rest.

How the values were obtained:
Experiment in all cases: NCI-60 one-dose screen, 48 h (100 = growth as untreated, 0 = no growth, -100 = all killed)
Settings in all cases: 10 µM unless noted
DU-145 prostate = system: DU-145 prostate
K-562 leukemia = system: K-562 leukemia
MALME-3M melanoma = system: MALME-3M melanoma
MDA-MB-231 breast = system: MDA-MB-231 breast
RXF 393 renal = system: RXF 393 renal
SF-268 CNS = system: SF-268 CNS
SF-295 CNS = system: SF-295 CNS
SF-539 CNS = system: SF-539 CNS
UACC-257 melanoma = system: UACC-257 melanoma
M14 melanoma = system: M14 melanoma
HCT-15 colon = system: HCT-15 colon
HT29 colon = system: HT29 colon
SNB-75 CNS = system: SNB-75 CNS
SNB-19 CNS = system: SNB-19 CNS
U251 CNS = system: U251 CNS
SK-MEL-5 melanoma = system: SK-MEL-5 melanoma
UACC-62 melanoma = system: UACC-62 melanoma
LOX IMVI melanoma = system: LOX IMVI melanoma
SK-MEL-28 melanoma = system: SK-MEL-28 melanoma
PC-3 prostate = system: PC-3 prostate

| Compound | growth (DU-145 prostate) | growth (K-562 leukemia) | growth (MALME-3M melanoma) | growth (MDA-MB-231 breast) | growth (RXF 393 renal) | growth (SF-268 CNS) | growth (SF-295 CNS) | growth (SF-539 CNS) | growth (UACC-257 melanoma) | growth (M14 melanoma) | growth (HCT-15 colon) | growth (HT29 colon) | growth (SNB-75 CNS) | growth (SNB-19 CNS) | growth (U251 CNS) | growth (SK-MEL-5 melanoma) | growth (UACC-62 melanoma) | growth (LOX IMVI melanoma) | growth (SK-MEL-28 melanoma) | growth (PC-3 prostate) |
| --- | --- | --- | --- | --- | --- | --- | --- | --- | --- | --- | --- | --- | --- | --- | --- | --- | --- | --- | --- | --- |
| COc1cc(C(=O)N2CCN(C(=O)c3cc(OC)c(OCc4ccccc4)cc3N)CC2)c(N)cc1OCc1ccccc1 | 111% | 7.24% (active) | 91.1% | 94.7% | 98.6% | 108% | 102% | 104% | 98.5% | 111% | 130% | 116% | 108% | 108% | 115% | 71.4% | 114% | 108% | 123% | – |
| CCn1c(C)nc([N+](=O)[O-])c1Sc1nc(N)nc2nc[nH]c12 | 24.4% | 17.3% | 53.2% | 42.3% | 36% | 31.3% | 23.8% | 26.7% | 39.7% | 8.02% (active) | 40.7% | 29.3% | 44.7% | – | 55.1% | 59.2% | 1.74% (active) | 7.51% (active) | 81.3% | 52.7% |
| CCCCCCCCCCCCCCCCNc1ccccc1 | 107% | 79.8% | 114% | 104% | 110% | 86.6% | 102% | 97.1% | 82.3% | 106% | 103% | 87.1% | 107% | – | 86.2% | 104% | 98.8% | 101% | 113% | 82% |
| CCOC(=O)C1CSC(C)(C(=O)OCC)N1 (centres undefined) | 108% | 103% | 98.4% | 107% | 115% | 106% | 106% | 104% | 111% | 98.7% | 101% | 87.9% | 100% | – | 106% | 101% | 105% | 98.2% | 107% | 95.1% |
| O=C1OC(=O)C2C3CC(c4ccccc43)C12 (centres undefined) | 145% | 111% | 101% | 117% | 116% | 123% | 101% | 103% | 91.8% | 112% | 94.5% | 112% | 89.4% | 107% | 97.4% | 112% | 105% | 103% | 116% | – |
| O=C(NCCNc1nccc(-c2c(-c3cccc(O)c3)nc3sccn23)n1)c1ccccc1 | 90.4% | 62.7% | 9.31% (active) | 80% | 62.6% | 80.7% | 67.4% | 73.2% | 11.3% | 15.3% | 88.4% | 65.4% | 54.4% | 91.1% | 61.9% | 40.2% | 0.903% (active) | 23.2% | 37.8% | – |
| COC1OCC(OS(=O)(=O)c2ccc(C)cc2)C(OC(=O)c2ccccc2)C1OC(=O)c1ccccc1 (centres undefined) | 66.6% | 37.8% | 37.3% | 57.2% | 49.6% | 62.4% | 30% | 39.2% | 71% | 34.3% | 38.3% | 7.49% (active) | 32.5% | – | 39.3% | 30.7% | 36.1% | 44.8% | 57.7% | 47.8% |
| COC(=O)c1oc2c(C(C)=O)c(OCCCN(C)C)ccc2c1C | 150% | 73.3% | 72.3% | 95% | 96.1% | 207% | 109% | 124% | 106% | 123% | 99.6% | 69.1% | 91.3% | – | 99.5% | 103% | 98.8% | 95% | 110% | 88.9% |
| O=C(NCCNc1nccc(-c2c(-c3cccc(O)c3)nc3sccn23)n1)c1ccccc1O | 67.2% | 40.5% | 14.6% | 48.4% | 50.9% | 62.5% | 46.4% | 61.9% | 14.8% | 16.7% | 54.5% | 49.2% | 40.6% | – | 61.6% | 22.7% | 0.528% (active) | 33.5% | 41.4% | 51.1% |
| COc1ccc(C2=NN(C(=O)COc3ccc(Cl)cc3)C(O)(c3cc(F)c(Cl)cc3Cl)C2)cc1OC (centres undefined) | 9.5% (active) | -66.5% (active) | 6.18% (active) | 30% | -90.8% (active) | 4.05% (active) | 75.7% | 30.5% | 107% | -13.4% (active) | 4.88% (active) | -75.9% (active) | 3.94% (active) | – | 55.5% | 65.4% | 52.5% | -35.6% (active) | -51.6% (active) | 32.1% |
| CCN(CC)CCN1C(=O)c2c(c3c4ccccc4[nH]c3c3[nH]c4ccccc4c23)C1=O | 105% | 17.8% | 86.1% | 83.8% | 83.6% | 87.3% | 84.7% | 88.8% | 105% | 79.5% | 59.4% | 46.5% | 80% | 80.3% | 87.9% | 94.3% | 87.2% | 82.3% | 96.3% | – |
| O=S(=O)(Nc1cccc2cc(OS(=O)(=O)c3ccccc3)ccc12)c1ccccc1 | 92% | 25.2% | 56.2% | 76.4% | 86.5% | 74.2% | 59.3% | 63.4% | 75.6% | 40.3% | 34.4% | 19.2% | 49.6% | – | 48.5% | 53.4% | 61% | 55.4% | 66.4% | 59% |
| O=C(NCCNc1nccc(-c2c(-c3cccc(O)c3)nc3sccn23)n1)c1ccc(N2CCOCC2)c(C(F)(F)F)c1 | 94.9% | 63% | -4.27% (active) | 64.9% | 57.6% | 79.1% | 67.5% | 77.8% | 15.8% | 19.1% | 80.1% | 68.6% | 58% | 107% | 82% | 40% | 5.88% (active) | 42.2% | 42.8% | – |
| COc1ccc(OC)c(NCC(=O)n2nc(/C=C\c3ccc(O)c(OC)c3)cc2/C=C\c2ccc(O)c(OC)c2)c1 | 22.9% | 4.4% (active) | 23.3% | 15.7% | -49.5% (active) | 23.1% | 24% | 0.158% (active) | 30.2% | 16.5% | 17.5% | -70.2% (active) | 25.5% | 16.7% | 4.56% (active) | 9.05% (active) | 15.8% | 9.71% (active) | 21.2% | – |
| CCC1S/C(=N\N=C(/C)c2ccco2)N(c2ccccc2)C1=O (centres undefined) | 123% | 120% | 79.6% | 118% | 103% | 100% | 123% | 107% | 109% | 138% | 118% | 86.8% | 103% | – | 104% | 146% | 92% | 99.5% | 108% | 76.6% |
| c1ccc(CNCCN(CCNCc2ccccn2)Cc2ccc3ccccc3c2)nc1 | 13.7% | -0.99% (active) | 24.6% | 4.02% (active) | 45.1% | 19% | -35.6% (active) | -34.8% (active) | 31.7% | -49.4% (active) | 1.52% (active) | 6.31% (active) | 21.2% | – | 3.09% (active) | -43.1% (active) | -23.4% (active) | 0.713% (active) | 5% (active) | -0.81% (active) |
